The full data set covers some 7,900 targets. This sample favours those with a hit. About 0.6% of all pairs of compound and target were hits.

Sequence of UniProt Q14442 (Q14442 whole entry, looked up): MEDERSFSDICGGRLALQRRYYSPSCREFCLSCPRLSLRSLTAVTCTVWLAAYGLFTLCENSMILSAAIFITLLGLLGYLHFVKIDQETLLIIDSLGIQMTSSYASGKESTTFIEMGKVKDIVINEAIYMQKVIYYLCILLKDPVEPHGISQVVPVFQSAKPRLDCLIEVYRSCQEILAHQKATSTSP
Sequence of UniProt P14618 (P14618 whole entry, looked up): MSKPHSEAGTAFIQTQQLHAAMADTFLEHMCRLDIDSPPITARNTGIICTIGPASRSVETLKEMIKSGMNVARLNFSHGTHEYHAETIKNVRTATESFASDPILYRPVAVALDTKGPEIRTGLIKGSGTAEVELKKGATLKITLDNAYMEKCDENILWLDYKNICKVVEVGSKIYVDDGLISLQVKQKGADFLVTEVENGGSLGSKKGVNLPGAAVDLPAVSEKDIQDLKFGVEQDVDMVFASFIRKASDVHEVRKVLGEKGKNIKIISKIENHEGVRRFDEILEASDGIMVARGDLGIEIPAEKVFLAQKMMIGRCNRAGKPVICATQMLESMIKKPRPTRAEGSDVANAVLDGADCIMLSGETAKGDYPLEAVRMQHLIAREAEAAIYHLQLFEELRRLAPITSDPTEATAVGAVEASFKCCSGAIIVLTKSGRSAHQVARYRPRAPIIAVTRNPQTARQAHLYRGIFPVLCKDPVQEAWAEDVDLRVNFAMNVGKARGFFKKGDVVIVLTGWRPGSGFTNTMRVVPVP
Sequence of UniProt P54619 (P54619 whole entry, looked up): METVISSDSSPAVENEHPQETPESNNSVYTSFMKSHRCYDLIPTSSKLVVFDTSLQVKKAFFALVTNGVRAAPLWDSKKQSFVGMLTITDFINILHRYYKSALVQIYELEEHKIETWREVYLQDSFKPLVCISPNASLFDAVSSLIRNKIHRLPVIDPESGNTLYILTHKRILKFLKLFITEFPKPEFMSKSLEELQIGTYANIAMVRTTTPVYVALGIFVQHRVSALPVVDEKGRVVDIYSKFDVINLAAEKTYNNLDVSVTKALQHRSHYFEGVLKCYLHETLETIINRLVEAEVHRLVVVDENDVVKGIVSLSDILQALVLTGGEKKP
Sequence of UniProt Q99541 (Q99541 whole entry, looked up): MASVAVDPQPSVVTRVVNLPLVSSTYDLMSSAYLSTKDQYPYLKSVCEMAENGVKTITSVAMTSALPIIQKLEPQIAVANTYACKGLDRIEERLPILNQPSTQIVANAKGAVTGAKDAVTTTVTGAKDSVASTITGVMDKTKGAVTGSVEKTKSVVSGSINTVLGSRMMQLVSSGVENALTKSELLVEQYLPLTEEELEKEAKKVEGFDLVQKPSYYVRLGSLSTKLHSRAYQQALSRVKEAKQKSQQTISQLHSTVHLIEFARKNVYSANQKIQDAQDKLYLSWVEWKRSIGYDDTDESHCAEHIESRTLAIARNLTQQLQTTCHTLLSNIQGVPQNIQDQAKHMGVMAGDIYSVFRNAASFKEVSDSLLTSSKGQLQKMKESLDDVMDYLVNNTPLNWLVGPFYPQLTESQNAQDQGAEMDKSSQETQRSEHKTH
Sequence of UniProt Q9H307 (Q9H307 whole entry, looked up): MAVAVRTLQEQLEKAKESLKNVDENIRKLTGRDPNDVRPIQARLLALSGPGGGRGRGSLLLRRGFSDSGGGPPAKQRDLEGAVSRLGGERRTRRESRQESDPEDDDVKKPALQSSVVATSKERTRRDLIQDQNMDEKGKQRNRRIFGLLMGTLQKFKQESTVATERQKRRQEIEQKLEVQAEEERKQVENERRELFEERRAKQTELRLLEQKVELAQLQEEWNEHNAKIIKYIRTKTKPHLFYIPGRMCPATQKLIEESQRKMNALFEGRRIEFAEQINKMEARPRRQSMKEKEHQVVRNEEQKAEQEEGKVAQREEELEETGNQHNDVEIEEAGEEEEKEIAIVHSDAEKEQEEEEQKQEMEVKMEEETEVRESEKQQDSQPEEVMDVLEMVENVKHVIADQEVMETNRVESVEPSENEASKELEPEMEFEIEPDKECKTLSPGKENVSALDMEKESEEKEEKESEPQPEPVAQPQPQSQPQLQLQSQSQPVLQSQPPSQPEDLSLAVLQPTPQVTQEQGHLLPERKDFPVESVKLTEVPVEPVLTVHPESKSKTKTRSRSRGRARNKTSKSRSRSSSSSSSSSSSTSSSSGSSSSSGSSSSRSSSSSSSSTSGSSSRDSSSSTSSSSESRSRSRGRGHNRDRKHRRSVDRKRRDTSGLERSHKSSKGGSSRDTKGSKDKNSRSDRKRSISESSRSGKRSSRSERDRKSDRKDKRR
Sequence of UniProt P09874 (P09874 whole entry, looked up): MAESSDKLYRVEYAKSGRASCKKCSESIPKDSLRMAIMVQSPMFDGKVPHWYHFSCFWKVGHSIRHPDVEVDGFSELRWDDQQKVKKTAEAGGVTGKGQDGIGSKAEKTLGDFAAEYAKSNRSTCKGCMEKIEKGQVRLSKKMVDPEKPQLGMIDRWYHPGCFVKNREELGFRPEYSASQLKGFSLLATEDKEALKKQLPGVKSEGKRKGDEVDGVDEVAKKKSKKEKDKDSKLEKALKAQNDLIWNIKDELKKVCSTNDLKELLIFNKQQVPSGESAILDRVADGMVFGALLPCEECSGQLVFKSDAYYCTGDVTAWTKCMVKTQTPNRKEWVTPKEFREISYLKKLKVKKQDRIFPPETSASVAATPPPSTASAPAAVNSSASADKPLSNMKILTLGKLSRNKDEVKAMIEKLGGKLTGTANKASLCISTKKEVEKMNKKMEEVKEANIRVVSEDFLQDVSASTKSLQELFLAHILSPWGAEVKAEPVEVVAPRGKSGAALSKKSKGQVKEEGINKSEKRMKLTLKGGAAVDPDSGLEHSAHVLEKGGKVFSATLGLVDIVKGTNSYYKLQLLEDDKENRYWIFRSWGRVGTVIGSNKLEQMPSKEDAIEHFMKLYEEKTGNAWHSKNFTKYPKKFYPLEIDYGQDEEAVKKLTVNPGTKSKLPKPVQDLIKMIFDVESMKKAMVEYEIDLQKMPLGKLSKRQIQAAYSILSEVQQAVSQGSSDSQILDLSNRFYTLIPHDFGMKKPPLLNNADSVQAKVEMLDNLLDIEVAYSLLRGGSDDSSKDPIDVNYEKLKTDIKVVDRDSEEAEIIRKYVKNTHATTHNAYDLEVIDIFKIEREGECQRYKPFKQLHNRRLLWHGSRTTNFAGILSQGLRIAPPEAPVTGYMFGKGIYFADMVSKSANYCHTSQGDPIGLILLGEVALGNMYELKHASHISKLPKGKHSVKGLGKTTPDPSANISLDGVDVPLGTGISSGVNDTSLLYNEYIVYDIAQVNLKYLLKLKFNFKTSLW
Sequence of UniProt P07205 (P07205 whole entry, looked up): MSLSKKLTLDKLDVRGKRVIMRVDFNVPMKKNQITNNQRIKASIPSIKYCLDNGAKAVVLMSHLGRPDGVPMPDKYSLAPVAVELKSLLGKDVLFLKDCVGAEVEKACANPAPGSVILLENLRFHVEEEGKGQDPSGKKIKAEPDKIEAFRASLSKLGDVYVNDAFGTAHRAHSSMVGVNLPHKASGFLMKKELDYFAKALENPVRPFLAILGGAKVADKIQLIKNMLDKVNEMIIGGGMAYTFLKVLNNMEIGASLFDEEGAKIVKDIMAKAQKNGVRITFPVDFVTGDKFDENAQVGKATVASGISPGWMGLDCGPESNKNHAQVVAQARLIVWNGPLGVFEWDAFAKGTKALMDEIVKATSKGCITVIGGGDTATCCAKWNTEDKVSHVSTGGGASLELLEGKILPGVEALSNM
Sequence of UniProt Q9NR22 (Q9NR22 whole entry, looked up): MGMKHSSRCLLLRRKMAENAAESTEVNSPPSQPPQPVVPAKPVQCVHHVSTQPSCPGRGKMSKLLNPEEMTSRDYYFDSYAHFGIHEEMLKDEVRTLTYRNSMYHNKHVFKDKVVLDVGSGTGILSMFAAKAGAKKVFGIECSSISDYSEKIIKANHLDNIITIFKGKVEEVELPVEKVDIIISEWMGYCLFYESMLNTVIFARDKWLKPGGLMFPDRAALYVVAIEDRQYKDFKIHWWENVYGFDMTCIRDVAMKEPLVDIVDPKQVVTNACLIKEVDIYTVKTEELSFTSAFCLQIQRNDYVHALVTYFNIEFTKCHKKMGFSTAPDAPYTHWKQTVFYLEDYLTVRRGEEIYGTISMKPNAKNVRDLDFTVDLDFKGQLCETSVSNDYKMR
Sequence of UniProt Q2TAL8 (Q2TAL8 whole entry, looked up): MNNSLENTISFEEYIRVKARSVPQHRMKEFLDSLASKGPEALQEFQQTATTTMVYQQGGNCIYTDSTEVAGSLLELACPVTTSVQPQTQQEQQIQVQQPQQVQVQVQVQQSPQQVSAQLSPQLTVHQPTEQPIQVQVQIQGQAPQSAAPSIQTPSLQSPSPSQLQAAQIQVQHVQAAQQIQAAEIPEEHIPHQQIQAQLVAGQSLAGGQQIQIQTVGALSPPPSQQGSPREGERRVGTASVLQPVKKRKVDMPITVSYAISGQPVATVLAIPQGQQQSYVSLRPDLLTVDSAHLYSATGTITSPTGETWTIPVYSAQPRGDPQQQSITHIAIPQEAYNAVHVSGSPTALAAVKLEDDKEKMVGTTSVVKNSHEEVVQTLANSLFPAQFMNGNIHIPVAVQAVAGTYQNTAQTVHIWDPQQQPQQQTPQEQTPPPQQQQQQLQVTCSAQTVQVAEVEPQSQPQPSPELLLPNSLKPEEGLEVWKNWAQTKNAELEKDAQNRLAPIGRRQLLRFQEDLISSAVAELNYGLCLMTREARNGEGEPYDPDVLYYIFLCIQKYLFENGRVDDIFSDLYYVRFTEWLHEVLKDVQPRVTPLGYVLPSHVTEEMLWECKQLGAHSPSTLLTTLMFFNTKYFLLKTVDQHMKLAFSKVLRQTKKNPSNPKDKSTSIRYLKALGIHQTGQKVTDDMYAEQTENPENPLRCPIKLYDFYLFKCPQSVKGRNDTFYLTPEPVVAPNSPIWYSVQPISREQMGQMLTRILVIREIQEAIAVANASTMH
Sequence of UniProt Q15121 (Q15121 whole entry, looked up): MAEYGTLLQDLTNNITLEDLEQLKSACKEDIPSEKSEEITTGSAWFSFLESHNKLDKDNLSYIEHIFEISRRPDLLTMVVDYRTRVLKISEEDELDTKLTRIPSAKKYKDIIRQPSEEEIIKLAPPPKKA

Compound in one assay: CCn1c(C(=O)N(C2CC2)C2CC2)cc2c3c(ncn3C)c(Nc3cc(C)n(C)n3)nc21
In words: log2 fold change, soluble protein after heating vs DMSO (PISA); higher = thermal stabilisation; K562 cells, 10 uM, 30 min; active = over 0.2 and 3.5 SD of the protein, either way, in both replicates (recomputed). The method, boiled down: (§1)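 K562 cells (2×10^6 cells/mL) were treated with 10 μM compound for 30 min, and aliquots were heated for 3 min over 48°C-58°C. Pooled aliquots were extracted in PBS with 0.5% NP-40 at 4°C, and the supernatant after 21,000xg for 90 min was measured by TMTpro 16plex LC-MS/MS with channel sums equalised. Reported thermal stability, relative to control samples and from duplicates, is a log2 fold change.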
With PHKA1 (UniProt P46020), the log2 fold change is -0.019 (inactive). Same read-out and setting: under POLR2E (UniProt P19388) stands -0.104 (inactive); under PRMT8 (UniProt Q9NR22), 0.035 (inactive). Still for that read-out and setting: under PRKAR2A (UniProt P13861) stands -0.007 (inactive). Take PHC3 isoform 7 (UniProt Q8NDX5): the log2 fold change is -0.113 (inactive). The same measure, in the same setting: under PATL1 (UniProt Q86TB9) stands -0.022 (inactive); under PARP1 (UniProt P09874), -0.088 (inactive); under PHLDB1 isoform 2 (UniProt Q86UU1), -0.02 (inactive). Same read-out and setting: under QRICH1 (UniProt Q2TAL8) stands -0.163 (inactive); under PEA15 isoform 2 (UniProt Q15121), 0.083 (inactive).

Compound in another assay: CCn1cc(-c2ccnc3[nH]c(-c4cccc(CN(C)C)c4)cc23)c(-c2ccc(NC(=O)N(C)C)cc2)n1
The assay is described as above. The method, boiled down:
as §1
For PKM isoform 2 (UniProt P14618), the log2 fold change was -0.006 (inactive). The same measure, in the same setting: under POLB (UniProt P06746) stands 0.111 (inactive). The same measure, in the same setting: under PPP2R5A (UniProt Q15172) stands -0.046 (inactive). Still for that read-out and setting: under POMK (UniProt Q9H5K3) stands 0.054 (inactive); under PRKAG1 isoform 3 (UniProt P54619), -0.033 (inactive); under PSMB9 (UniProt P28065), 0.033 (inactive). PTGFRN (UniProt Q9P2B2): the log2 fold change is -0.049 (inactive). Same read-out and setting: under PGK2 (UniProt P07205) stands 0.123 (inactive); under PIGH (UniProt Q14442), -0.038 (inactive). Still for that read-out and setting: under PNN (UniProt Q9H307) stands 0.021 (inactive). Same read-out and setting: under PPP2R5B (UniProt Q15173) stands 0.015 (inactive).

Regarding PLIN2 (UniProt Q99541), the log2 fold change was -0.01 (inactive).

Values taken from the supplement of paper PMC10849652.
